Here are results for 14 compounds from PubChem BioAssay (EPA / NIEHS).

Results filed as inconclusive are left out. The source made the active and inactive calls. The calls were made as follows, unless noted: active = hit-call score of the fitted dose curve at least 0.9, where 1 is the maximum; inactive = score below 0.9.

Test [1] has as its target Retinoic acid receptor RXR-alpha (Homo sapiens) (UniProt P19793). Description: ATG_RXRa_TRANS: Attagene TRANS-FACTORIAL HepG2 Assay for human Retinoid X Receptor alpha (RXRa) (AID 2283012; active = hit-call score of the fitted dose curve at least 0.9, where 1 is the maximum). Put shortly: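 Cells (HepG2) carried transiently transfected GAL4-responsive reporter units. Following a 24 h chemical incubation, reporter mRNA induction was read via RT-PCR fragment analysis; DMSO served as negative control and baseline.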

Test [2] has as its target human Retinoid X Receptor beta (RXRb), RXRB (gene 6257) (UniProt P28702). Description: ATG_RXRb_TRANS: Attagene TRANS-FACTORIAL HepG2 Assay for human Retinoid X Receptor beta (RXRb) (AID 2283013; active = hit-call score of the fitted dose curve at least 0.9, where 1 is the maximum). Summed up:
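Multiplexed TRANS reporter assay in HepG2; 24 h dosing; reporter mRNA by RT-PCR/CE fluorescence; gain-of-signal relative to DMSO.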

The target of test [3] is human Vitamin D Receptor (VDR), VDR (gene 7421) (UniProt P11473). In words: ATG_VDR_TRANS: Attagene TRANS-FACTORIAL HepG2 Assay for human Vitamin D Receptor (VDR) (AID 2283022; active = hit-call score of the fitted dose curve at least 0.9, where 1 is the maximum). Summed up: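 HepG2 cells were transiently transfected with GAL4-UAS reporter units and a chimeric VDR-Gal4 construct, then dosed for 24 hours. Reporter mRNA was quantified by RT-PCR, fluorescent labeling, HpaI digestion and capillary electrophoresis; gain of signal analysed vs DMSO.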

In test [4] the target is human Thyroid Receptor alpha (THRa1), THRA (gene 7067) (UniProt P10827). Description: ATG_THRa1_TRANS: Attagene TRANS-FACTORIAL HepG2 Assay for human Thyroid Receptor alpha (THRa1) (AID 2283014; active = hit-call score of the fitted dose curve at least 0.9, where 1 is the maximum). Put shortly:
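HepG2 cells transiently transfected with chimeric NR-Gal4 and GAL4-UAS reporter units, dosed 24 h. Reporter mRNA quantified by RT-PCR, fluorescent labeling, HpaI digestion and capillary electrophoresis; gain-of-signal fit versus DMSO.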

Read-out in test [5]: E-selectin (Homo sapiens) (UniProt P16581)
Description: BSK_3C_Eselectin: BioMAP Diversity Plus: 3C Assay for Eselectin Biomarker Activity (AID 2283015).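 Also: cell surface E-selectin protein quantified by ELISA 24 h after dosing.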 To be noted: primary human endothelial cells (HUVEC); actives raise or lower the signal. Summed up: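 Primary human umbilical vein endothelial cells (3C system), read 24 h after compound addition; E-selectin measured by ELISA. Bidirectional curve fitting against DMSO baseline; cytotoxicity by parallel SRB total-protein staining.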

Read-out in test [6]: Interleukin-1 alpha (IL1a), IL1A (gene 3552)
Description: BSK_BE3C_IL1a: BioMAP Diversity Plus: BE3C Assay for Interleukin-1 alpha (IL1a) Biomarker Activity (AID 2283016). To be noted: primary human bronchial epithelial cells; actives raise or lower the signal. Summed up:
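Cultures of primary human bronchial epithelial cells receive test chemical. After 24 h, IL-1a is quantified by ELISA, while parallel wells are fixed in TCA and SRB-stained for total protein. Changes in either direction are fitted relative to DMSO.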

Read-out in test [7]: Monocyte Chemoattractant Protein-1 (MCP1), CCL2 (gene 6347)
In words: BSK_3C_MCP1: BioMAP Diversity Plus: 3C Assay for Monocyte Chemoattractant Protein-1 (MCP1) Biomarker Activity (AID 2283017). The following applies: primary human endothelial cells (HUVEC); actives raise or lower the signal. Summed up: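 Human umbilical vein endothelial cells (3C system) exposed to chemicals for 24 h; MCP-1 quantified by ELISA against the DMSO baseline with bidirectional fitting, and parallel SRB staining used to assess cytotoxicity.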

Read-out in test [8]: Monocyte Chemoattractant Protein-1 (MCP1), CCL2 (gene 6347)
In words: BSK_4H_MCP1: BioMAP Diversity Plus: 4H Assay for Monocyte Chemoattractant Protein-1 (MCP1) Biomarker Activity (AID 2283018). To be noted: primary human endothelial cells (HUVEC); actives raise or lower the signal. Put shortly: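 Readout: MCP-1 ELISA on compound-treated HUVEC, sampled 24 h post-dosing. Baseline and negative control DMSO; bidirectional fit. Overt toxicity checked alongside by sulforhodamine B protein staining at time of biomarker measurement.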

Read-out in test [9]: Human Leukocyte Antigen - DR isotype (HLADR), HLA-DRA (gene 3122)
Description: BSK_3C_HLADR: BioMAP Diversity Plus: 3C Assay for Human Leukocyte Antigen - DR isotype (HLADR) Biomarker Activity (AID 2283019).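 Also: ELISA of cell-surface HLA-DR on HUVEC 24 h after dosing.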 The following applies: primary human endothelial cells (HUVEC); actives raise or lower the signal. Put shortly:
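HUVEC monoculture, HLA-DR measured by ELISA 24 h after chemical dosing. Fitted bidirectionally against DMSO baseline; parallel SRB staining assessed cytotoxicity, with 3C proliferation read by SRB at 48 h.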

Read-out in test [10]: Interleukin-8 (IL8), CXCL8 (gene 3576)
In words: BSK_3C_IL8: BioMAP Diversity Plus: 3C Assay for Interleukin-8 (IL8) Biomarker Activity (AID 2283020). The following applies: primary human endothelial cells (HUVEC); actives raise or lower the signal. Put shortly: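 Human vascular endothelial cells (umbilical vein) in the 3C system; IL-8 level detected by ELISA at 24 h post-dose, with DMSO as baseline.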

The nature of test [11]: BSK_3C_SRB: Viability Assessment in the BioMAP Diversity Plus: 3C Assay (AID 2283023).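 Also: fitted both ways against DMSO so a hit may be signal rise or drop.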 To be noted: primary human endothelial cells (HUVEC). Summed up: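 Human umbilical vein endothelial cells in the 3C system, treated 24 h. Total protein measured by 0.1% sulforhodamine B staining after 10% TCA fixation, read at 560 nm; bidirectional fit versus DMSO.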
Read-out in test [12]: Matrix Metallopeptidase 1 (MMP1), MMP1 (gene 4312)
In words: BSK_BE3C_MMP1: BioMAP Diversity Plus: BE3C Assay for Matrix Metallopeptidase 1 (MMP1) Biomarker Activity (AID 2283024). The following applies: primary human bronchial epithelial cells; actives raise or lower the signal. Summed up: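 Dose cells, wait 24 h, run MMP1 ELISA; cells are human bronchial epithelial primaries. Both increases and decreases relative to DMSO counted.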

The nature of test [13]: BSK_3C_Vis: BioMAP Diversity Plus: 3C Assay for Morphology Visualization (AID 2283025).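 Also: fitted both ways so gain or loss versus DMSO counts.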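 As to AC50: light microscopy image of cell morphology used as background control.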 The following applies: primary human endothelial cells (HUVEC). Put shortly: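 Endothelial cells from human umbilical vein were treated with test chemicals for 24 h and inspected by light microscopy for changes in cell conformation.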
Read-out in test [14]: Pselectin, SELP (gene 6403)
Description: BSK_4H_Pselectin: BioMAP Diversity Plus: 4H Assay for Pselectin Biomarker Activity (AID 2283026). The following applies: primary human endothelial cells (HUVEC); actives raise or lower the signal. Put shortly:
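Human vascular endothelium from umbilical vein; P-selectin measured by ELISA at 24 h post-dose, with cytotoxicity checked by sulforhodamine B total-protein staining in parallel cultures (0.1% SRB after 10% TCA fixation, read at 560 nm).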

A short description of test [15]: BSK_4H_SRB: Viability Assessment in the BioMAP Diversity Plus: 4H Assay (AID 2283027).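 Also: cells exposed to compound for 24 h before staining.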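 As to AC50: curves fitted both ways versus DMSO so AC50 may be loss or gain.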 To be noted: primary human endothelial cells (HUVEC). Put shortly: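 Human umbilical vein endothelial cells, 24 h after chemical dosing; total protein measured by 0.1% sulforhodamine B staining after 10% TCA fixation, read at 560 nm. Bidirectional fitting against DMSO.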
Test [16] can be described thus: BSK_BE3C_SRB: Viability Assessment in the BioMAP Diversity Plus: BE3C Assay (AID 2283028). To be noted: primary human bronchial epithelial cells. Summed up: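 Human bronchial epithelial primary cells in confluent culture, 24 h after chemical dosing; total protein by 0.1% SRB staining after 10% TCA fixation, read at 560 nm. Bidirectional fitting versus DMSO baseline.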

Read-out in test [17]: Thrombomodulin, THBD (gene 7056)
In words: BSK_3C_Thrombomodulin: BioMAP Diversity Plus: 3C Assay for Thrombomodulin Biomarker Activity (AID 2283029). To be noted: primary human endothelial cells (HUVEC); actives raise or lower the signal. Put shortly:
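Thrombomodulin ELISA, human primary HUVEC, 24 h post-dose; data fitted in both directions relative to DMSO.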

Read-out in test [18]: Urokinase-type plasminogen activator receptor (uPAR), PLAUR (gene 5329)
In words: BSK_4H_uPAR: BioMAP Diversity Plus: 4H Assay for Urokinase-type plasminogen activator receptor (uPAR) Biomarker Activity (AID 2283030). To be noted: primary human endothelial cells (HUVEC); actives raise or lower the signal. Put shortly: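 Human umbilical vein endothelial cells in the 4H system, 24 h after chemical dosing. Cell-surface uPAR measured by ELISA, fitted in both directions versus DMSO; cytotoxicity checked by SRB total protein in parallel cultures.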

Retinoic acid receptor RXR-alpha (Homo sapiens), sequence (P19793 whole entry, looked up, the tested form may be a part): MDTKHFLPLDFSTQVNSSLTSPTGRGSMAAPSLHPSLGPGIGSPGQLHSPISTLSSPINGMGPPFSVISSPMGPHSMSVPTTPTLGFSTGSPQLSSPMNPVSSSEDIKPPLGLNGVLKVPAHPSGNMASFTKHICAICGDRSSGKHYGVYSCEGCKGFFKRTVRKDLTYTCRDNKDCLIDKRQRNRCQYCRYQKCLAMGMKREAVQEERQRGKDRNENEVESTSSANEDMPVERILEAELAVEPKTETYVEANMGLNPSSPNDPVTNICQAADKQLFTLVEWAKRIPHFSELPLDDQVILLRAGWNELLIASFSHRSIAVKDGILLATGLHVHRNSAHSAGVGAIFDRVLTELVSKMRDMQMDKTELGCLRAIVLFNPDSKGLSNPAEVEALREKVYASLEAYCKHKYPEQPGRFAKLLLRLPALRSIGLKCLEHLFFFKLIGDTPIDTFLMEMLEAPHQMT
human Thyroid Receptor alpha (THRa1), THRA (gene 7067), sequence (P10827 whole entry, looked up, the tested form may be a part): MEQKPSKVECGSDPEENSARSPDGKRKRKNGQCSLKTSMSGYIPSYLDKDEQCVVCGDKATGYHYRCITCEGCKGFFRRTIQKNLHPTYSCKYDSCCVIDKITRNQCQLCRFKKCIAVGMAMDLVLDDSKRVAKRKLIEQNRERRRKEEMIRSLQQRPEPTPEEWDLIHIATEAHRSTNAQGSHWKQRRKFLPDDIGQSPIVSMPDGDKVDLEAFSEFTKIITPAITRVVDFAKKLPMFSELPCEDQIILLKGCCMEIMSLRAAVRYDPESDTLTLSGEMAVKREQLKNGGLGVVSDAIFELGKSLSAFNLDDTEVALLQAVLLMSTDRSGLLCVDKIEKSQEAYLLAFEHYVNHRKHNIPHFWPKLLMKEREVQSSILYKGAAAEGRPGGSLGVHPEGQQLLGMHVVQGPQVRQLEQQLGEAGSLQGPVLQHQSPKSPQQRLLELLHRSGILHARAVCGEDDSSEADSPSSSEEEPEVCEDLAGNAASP
human Vitamin D Receptor (VDR), VDR (gene 7421), sequence (P11473 whole entry, looked up, the tested form may be a part): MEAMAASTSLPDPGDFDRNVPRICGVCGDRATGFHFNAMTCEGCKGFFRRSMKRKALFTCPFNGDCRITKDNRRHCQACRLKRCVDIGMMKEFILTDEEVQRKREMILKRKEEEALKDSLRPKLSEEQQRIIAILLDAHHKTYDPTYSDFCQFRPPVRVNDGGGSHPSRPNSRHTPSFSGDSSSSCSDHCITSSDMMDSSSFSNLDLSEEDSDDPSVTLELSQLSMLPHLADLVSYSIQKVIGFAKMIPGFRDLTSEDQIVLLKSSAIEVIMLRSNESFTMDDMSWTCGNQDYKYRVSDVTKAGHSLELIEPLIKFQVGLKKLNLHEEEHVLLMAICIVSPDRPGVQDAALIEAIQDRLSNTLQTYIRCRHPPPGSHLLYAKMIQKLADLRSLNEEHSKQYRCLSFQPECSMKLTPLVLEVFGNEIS
E-selectin (Homo sapiens), sequence (P16581 whole entry, looked up): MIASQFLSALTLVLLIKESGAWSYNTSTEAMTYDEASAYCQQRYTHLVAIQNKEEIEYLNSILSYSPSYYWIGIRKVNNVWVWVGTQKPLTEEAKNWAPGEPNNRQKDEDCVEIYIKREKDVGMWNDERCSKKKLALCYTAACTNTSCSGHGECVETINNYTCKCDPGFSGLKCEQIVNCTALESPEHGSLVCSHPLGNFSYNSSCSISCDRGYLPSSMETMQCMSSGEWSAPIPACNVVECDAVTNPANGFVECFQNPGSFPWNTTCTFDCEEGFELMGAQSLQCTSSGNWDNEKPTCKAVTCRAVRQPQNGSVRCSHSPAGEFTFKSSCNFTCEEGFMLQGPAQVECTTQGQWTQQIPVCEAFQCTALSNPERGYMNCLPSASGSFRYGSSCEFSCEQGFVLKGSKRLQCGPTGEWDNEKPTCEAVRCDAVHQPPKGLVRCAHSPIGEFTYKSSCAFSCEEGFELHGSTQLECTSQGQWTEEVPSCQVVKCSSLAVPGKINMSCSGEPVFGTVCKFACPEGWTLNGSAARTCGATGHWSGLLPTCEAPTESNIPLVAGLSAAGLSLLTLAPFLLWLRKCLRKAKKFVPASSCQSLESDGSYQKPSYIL
human Retinoid X Receptor beta (RXRb), RXRB (gene 6257), sequence (P28702 whole entry, looked up): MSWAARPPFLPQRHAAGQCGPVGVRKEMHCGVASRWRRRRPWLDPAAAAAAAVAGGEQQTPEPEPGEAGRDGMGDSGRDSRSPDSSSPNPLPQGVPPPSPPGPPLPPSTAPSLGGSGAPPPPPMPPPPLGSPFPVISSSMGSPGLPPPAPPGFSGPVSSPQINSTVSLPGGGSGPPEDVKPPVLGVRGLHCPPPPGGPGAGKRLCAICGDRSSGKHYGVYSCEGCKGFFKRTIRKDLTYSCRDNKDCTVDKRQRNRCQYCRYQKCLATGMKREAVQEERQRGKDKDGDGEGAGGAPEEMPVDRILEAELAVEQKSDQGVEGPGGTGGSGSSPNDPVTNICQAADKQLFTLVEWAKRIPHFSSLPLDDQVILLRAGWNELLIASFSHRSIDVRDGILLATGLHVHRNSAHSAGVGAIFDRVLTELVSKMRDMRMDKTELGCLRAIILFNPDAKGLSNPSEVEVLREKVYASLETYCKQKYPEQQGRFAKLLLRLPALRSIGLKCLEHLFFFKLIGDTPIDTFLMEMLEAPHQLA

With `CCOC(OCC)C(=O)c1ccccc1`, the outcome in test [1], in test [2] and in test [3] was inactive.
On to `CCCCCCOC(=O)c1ccc(O)cc1`, for which the call in test [1], in [4] and in test [3] was inactive. For the same compound, in test [2], the AC50 (usually the concentration giving half of the maximal activity seen) is 33.4 µM (active).
For the compound `O=C1OC(=O)C(F)(F)C1(F)F`, the compound was classed as inactive in test [1] and in test [4].
Regarding `O=C(NCc1ncc(C(F)(F)F)cc1Cl)c1c(Cl)cccc1Cl`, the call in test [1], in test [4], in test [5], in test [6], in [7] and in test [8] was inactive. Further, the outcome in test [9], in [10], in test [3], in test [11], in test [12] and in test [13] was inactive. Also, the result in test [14], in [15], in test [16], in test [17] and in test [18] was inactive.
As for `O=C1c2ccccc2C(=O)c2c(O)c(O)cc(O)c21`, the outcome in [2] and in [3] was inactive. The AC50 in test [4] was 21.4 µM (active).
For `O=C1c2ccc(O)c(O)c2C(=O)c2c(O)ccc(O)c21`, the compound was classed as inactive in [2], in test [5], in test [6], in test [7], in test [8] and in test [10]. For the same compound, the outcome in test [3], in test [11], in [12], in test [13], in [15] and in test [16] was inactive. The outcome in [17] and in test [18] was inactive. The AC50 in test [4] is 13.8 µM (active).
Take `NNC(=O)CCCCC(=O)NN`: the call in test [1], in test [4] and in test [3] was inactive.
On to `CC1CCC(C(=O)O)CC1` (configuration not stated), for which the compound was called inactive in test [1], in test [4] and in test [3].
In the case of `CCCCCCCCCCCCOC(=O)c1cc(O)c(O)c(O)c1`, the outcome in test [1], in [4] and in test [3] was inactive.
For `O=C(CCCN1CCC(O)(c2ccc(Cl)cc2)CC1)c1ccc(F)cc1`, the result in test [2], in test [4], in test [5], in test [6], in test [7] and in test [8] was inactive. The outcome in test [12], in [14], in test [16] and in test [17] was inactive. In addition, the AC50 in [10] is 9.25 µM (active); in test [11], 17.4 µM (active); in [13] it was 9.8 µM (active); in test [15], 9.78 µM (active); in [18], 10.9 µM (active).
For `CS(=O)(=O)c1ccc([C@@H](CC2CCCC2)C(=O)Nc2cnccn2)cc1Cl`, the call in test [2], in [4], in test [5], in test [6], in test [7] and in [8] was inactive. Further, the result in test [9], in test [10], in [13], in test [16] and in [17] was inactive. Moreover, the AC50 in test [11] is 30.3 µM (active); in test [12], 9.05 µM (active); in [15] it was 19.2 µM (active); in test [18] it was 22.7 µM (active).
Consider `Cn1sccc1=O`, for which the outcome in test [1], in [4] and in test [3] was inactive.
Take `CCCCCC(C)OC(=O)COc1ccc(Cl)c2cccnc12` (configuration not stated): the compound was called inactive in test [1] and in test [3].
Regarding `CN(Cc1cnc2nc(N)nc(N)c2n1)c1ccc(C(=O)N[C@@H](CCC(=O)O)C(=O)O)cc1`, the result in test [1], in test [5], in test [6], in test [7], in test [8] and in test [10] was inactive. In addition, the outcome in test [11], in [12], in test [13], in [14], in [15] and in test [16] was inactive. Further, the outcome in [17] and in test [18] was inactive.
